The campaign covered roughly 360,000 compounds. About 16,000 (4.4%) were called active. Another 9% or so got no clear call; they are omitted. For the sample, actives were picked, then their nearest neighbours and some compounds at random. Values without a mark were called inactive. The call rests on the fitted dose curve; in most records, active means well fitted inhibition curve with a large enough effect; inconclusive means small, poorly fitted or top-dose-only effect; inactive means no such curve, though single readings can be large or run the other way.
Target: Bromodomain adjacent to zinc finger domain protein 2B (Homo sapiens) (UniProt Q9UIF8)
Assay: qHTS Assay for Inhibitors of BAZ2B; further: nearly all actives have a fitted effect of over 60% in size
Settings: AlphaScreen BAZ2B-H3K14Ac peptide displacement; series mostly up to 114 µM; activity change, negative = inhibition: at the top concentration
In short: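 AlphaScreen displacement of biotin-H3(5-23)K14Ac peptide (50 nM final) from BAZ2B (50 nM final) in PBS pH 7.4, 0.01% Tween-20; complex preformed 30 min RT, then compounds (top 110 uM) 30 min RT, beads 20 min dark.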
On the % scale 0 is the no-effect control and ±100 the full control effect; potency means the concentration at half of the fitted maximal effect.

Chain of Bromodomain adjacent to zinc finger domain protein 2B (Homo sapiens) (Q9UIF8 whole entry, looked up, the tested form may be a part): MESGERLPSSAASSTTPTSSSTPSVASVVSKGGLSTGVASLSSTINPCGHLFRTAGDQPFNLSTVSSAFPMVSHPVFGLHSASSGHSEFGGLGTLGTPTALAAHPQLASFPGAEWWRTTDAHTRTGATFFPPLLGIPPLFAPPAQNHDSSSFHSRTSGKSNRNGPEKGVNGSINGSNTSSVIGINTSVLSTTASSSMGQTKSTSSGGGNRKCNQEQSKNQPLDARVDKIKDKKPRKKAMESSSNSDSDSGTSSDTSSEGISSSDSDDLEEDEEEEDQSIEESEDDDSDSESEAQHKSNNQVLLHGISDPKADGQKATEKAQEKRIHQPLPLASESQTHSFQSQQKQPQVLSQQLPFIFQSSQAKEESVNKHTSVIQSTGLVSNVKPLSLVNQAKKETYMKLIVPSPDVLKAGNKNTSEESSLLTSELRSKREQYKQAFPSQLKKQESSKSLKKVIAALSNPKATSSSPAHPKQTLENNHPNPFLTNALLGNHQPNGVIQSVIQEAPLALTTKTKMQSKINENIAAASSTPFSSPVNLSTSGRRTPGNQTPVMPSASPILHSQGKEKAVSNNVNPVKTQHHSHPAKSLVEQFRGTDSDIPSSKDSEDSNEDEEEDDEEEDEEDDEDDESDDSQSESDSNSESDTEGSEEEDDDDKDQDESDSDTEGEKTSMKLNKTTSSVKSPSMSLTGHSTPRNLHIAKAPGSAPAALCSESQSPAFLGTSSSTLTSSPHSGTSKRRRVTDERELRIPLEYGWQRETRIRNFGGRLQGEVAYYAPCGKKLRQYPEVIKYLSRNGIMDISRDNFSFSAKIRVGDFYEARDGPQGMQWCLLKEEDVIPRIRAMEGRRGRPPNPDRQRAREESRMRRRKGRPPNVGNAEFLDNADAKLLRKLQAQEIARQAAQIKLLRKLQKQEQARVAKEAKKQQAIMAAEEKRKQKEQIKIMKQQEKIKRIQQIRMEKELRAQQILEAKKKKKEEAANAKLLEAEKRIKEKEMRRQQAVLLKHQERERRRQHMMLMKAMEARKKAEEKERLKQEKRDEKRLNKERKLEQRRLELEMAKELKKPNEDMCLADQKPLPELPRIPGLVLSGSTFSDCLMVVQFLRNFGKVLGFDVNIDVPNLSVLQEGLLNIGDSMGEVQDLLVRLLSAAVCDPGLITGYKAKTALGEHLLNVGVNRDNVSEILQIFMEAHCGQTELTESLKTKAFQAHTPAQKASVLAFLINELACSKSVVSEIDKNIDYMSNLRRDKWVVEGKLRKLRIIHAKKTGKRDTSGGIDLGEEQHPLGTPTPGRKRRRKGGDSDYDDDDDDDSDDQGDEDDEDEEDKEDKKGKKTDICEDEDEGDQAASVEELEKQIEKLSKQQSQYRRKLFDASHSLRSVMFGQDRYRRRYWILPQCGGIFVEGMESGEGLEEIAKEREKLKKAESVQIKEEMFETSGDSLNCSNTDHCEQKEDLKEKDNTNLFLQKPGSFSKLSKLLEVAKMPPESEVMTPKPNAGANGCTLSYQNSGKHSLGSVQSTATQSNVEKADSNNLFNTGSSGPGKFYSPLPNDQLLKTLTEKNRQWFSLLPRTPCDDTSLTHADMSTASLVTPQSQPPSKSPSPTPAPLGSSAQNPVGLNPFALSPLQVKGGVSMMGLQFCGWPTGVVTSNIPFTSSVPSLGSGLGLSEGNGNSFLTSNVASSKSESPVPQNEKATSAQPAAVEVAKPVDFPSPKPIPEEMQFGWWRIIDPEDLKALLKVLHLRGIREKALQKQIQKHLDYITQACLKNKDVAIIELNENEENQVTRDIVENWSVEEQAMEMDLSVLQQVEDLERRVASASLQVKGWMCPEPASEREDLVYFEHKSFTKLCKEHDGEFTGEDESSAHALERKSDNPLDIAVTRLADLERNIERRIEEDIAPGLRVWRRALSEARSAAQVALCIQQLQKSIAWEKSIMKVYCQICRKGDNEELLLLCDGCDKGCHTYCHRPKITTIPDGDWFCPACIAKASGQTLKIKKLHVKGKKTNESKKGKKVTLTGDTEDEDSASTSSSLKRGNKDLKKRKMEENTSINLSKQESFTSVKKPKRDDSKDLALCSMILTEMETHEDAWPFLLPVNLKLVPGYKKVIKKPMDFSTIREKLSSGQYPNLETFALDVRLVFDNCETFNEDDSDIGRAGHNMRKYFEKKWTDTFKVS

SMILES	activity change, negative = inhibition	Potency
COC(=O)c1cc2occc2n1Cc1nc(-c2ccc(C)cc2)oc1C	-13.3%	
Brc1ccccc1C1Nc2cccc3cccc(c23)N1		44.7 µM (active)
Clc1cccc(-c2nc3nc4ccccc4nc3n2Cc2ccco2)c1	-8.99%	
CCC(=O)Nc1cccc(-c2nc3cc(C)ccc3o2)c1	5.01%	
c1ccc2c(CSCc3nc4ccccc4[nH]3)cccc2c1	-34%	
Oc1ccccc1CN1CCN(C(c2ccccc2)c2ccccc2)CC1		50.1 µM (active)
COc1ccc(Nc2nc(=O)[nH]nc2C)cc1	1.81%	
COc1ccc(OC)c(NC(=O)C2CCCN(S(=O)(=O)c3ccc4c(c3)CCCC(=O)N4)C2)c1 (stereo not given)	-0.384% [at 57.1 µM]	
NC(=O)N/N=C\c1cccs1	23.3%	
CCC(=O)N1CCc2cc(Br)cc(S(=O)(=O)CCC(=O)NCCc3ccc(OC)c(OC)c3)c21	27%	
COc1ccc2c(c1)c(N1CCCC1=O)c(C(=O)Nc1ccccc1C(F)(F)F)n2C	-13.3%	
CCOc1ccc(CNC(=O)CCc2c(C)nn(-c3ccc(N4CCCCC4)nn3)c2C)cc1	-15.5%	
Cc1cc(=O)c2cc(C(=O)Nc3cccc(C)c3C)ccc2[nH]1	-0.358%	
CC(C)c1ccc(Cc2nnc(NCCCO)[nH]c2=O)cc1	-1.73%	
CCOc1ccc(CCNC(=O)c2cc3c(=O)n(C)c4ccccc4c3n2C)cc1	-3.88%	
Cc1cc(C)c(OCC(=O)N/N=C/c2ccco2)c(C)c1	3.11%	
CC(C)c1ccc(NC(=O)Cn2nnc(C(=O)NCCc3ccccc3)c2N)cc1	8.13% [at 57.1 µM]	
COc1cc(Nc2nc(-c3ccc(OC)c(OC)c3)nc3ccccc23)cc(OC)c1	-14.7%	
O=C(C1CC1)N1CCc2cc(Br)cc(S(=O)(=O)N3CCN(c4ccccc4F)CC3)c21	-3.75%	
Cc1c(CC(=O)N2CCN(C(=O)C3COc4ccccc4O3)CC2)c(=O)oc2c(O)c(O)ccc12 (stereo not given)		7.94 µM (active)
Oc1ccc(Br)cc1C=Nc1ccc2[nH]ncc2c1	-29.7%	
COc1cc(NC(=O)c2cc(C3CC3)nc3c2c(C)nn3-c2ccccc2)cc(OC)c1	10.3% [at 57.1 µM]	
Cc1ccc(NC(=O)COc2ccc(/C=N\NC(=O)c3cccnc3)cc2)cc1C		56.2 µM (active)
CCOC(=O)c1ccc(NC(=O)c2c(NCc3cccc(OC)c3)sc3c2CCC3)cc1	3.03%	
Cc1cc(C)c2c(-c3ccc(F)cc3)c(C#N)c(=O)n(C)c2n1	-1.61%	

SMILES	activity change, negative = inhibition	Potency
COC(C(=O)Nc1ccc(C(C)=O)cc1)c1ccccc1 (stereo not given)	6.93%	
Cc1ccc(C(=O)Nc2nnc(C3=COCCO3)o2)cc1C		50.1 µM (active)
O=C(CC1N=C2c3ccccc3N=C(SCc3ccc(F)cc3)N2C1=O)NCc1cccs1 (stereo not given)	9.88%	
COC(=O)c1ccc(/C=N/N2C(C)CCCC2C)cc1 (stereo not given)		56.2 µM (active)
CCOc1cc(/C=C(\C#N)c2nc(-c3cccs3)c(NC(C)=O)s2)ccc1O	-3.53%	
Cc1cccc(C(=O)Nc2nnc(S(=O)(=O)N3CCCCCC3)s2)c1	-1.37%	
COc1cccc(CNC(=O)Cn2ncn3c(cc4ccccc43)c2=O)c1	2.55%	
COc1cc(OC)cc(C(=O)OCC(=O)Nc2ccc(F)cc2F)c1	-10.2%	
CCN(CC)c1ccc(/C=N/Nc2nc(C)cc(C)n2)c(O)c1		25.1 µM (active)
Cn1nnc2c(N3CCN(c4ccccc4)CC3)ncnc21	-20.7%	
COc1ccc(C)cc1NC(=O)CCc1c(C)nn(-c2ccc(N3CCOCC3)nn2)c1C	-14.2%	
O=C(Nc1ccccc1)c1ccco1	6.6%	
COC(=O)c1ccccc1NC(=O)Cn1c(=O)cc(C)c2c(C)nn(-c3cccc(Cl)c3C)c21	-12.2%	
COc1ccc(S(=O)(=O)NCc2ccc(C(=O)N(C)Cc3ccco3)cc2)cc1	-3.81%	
COc1ccccc1/C=N/N1CCN(Cc2ccccc2Cl)CC1		44.7 µM (active)
COc1cc(NS(=O)(=O)c2ccc3ccccc3c2)c2ncccc2c1	19.5%	
Cc1nn(-c2ccc([N+](=O)[O-])cc2)c(N)c1-c1ccccc1		70.8 µM (active)
CN1CCN(C2(CNC(=O)COc3ccc(C(C)(C)C)cc3)CCCCC2)CC1	-24.8%	
Cc1cccc(CC(=O)N2CC(=O)Nc3ccc(F)cc3C2c2ccccc2)c1 (stereo not given)	-14.3%	
Cc1nc2c(-c3ccccc3)c(C)nn2c(C)c1CCC(=O)NCCc1ccccc1	3.94%	
O=C(Nc1ccc(F)cc1)N1CCN(c2ccc(F)cc2)CC1	2.02%	
O=C(CN1CCCC1)N1CCN(c2ccccc2)CC1	-2.41%	
CCOC(=O)c1scc(-c2ccc(C)cc2)c1S(=O)(=O)Nc1cc(C)ccc1C	-8.58%	
Cc1ccccc1NC(=O)CN1C(=O)C(C)(C)c2ccccc21	5.06%	
Cc1csc(Nc2ccc(Cl)cc2)[n+]1-c1ccc(Cl)cc1		12.6 µM (active)
